Test results from PubChem BioAssay AID651597 (National Center for Advancing Translational Sciences (NCATS), 2012).
The whole screen tested about 1,100 compounds, of which about 390 (35%) were called active. About 30% were inconclusive and are not listed. Calls follow the shape of the dose curve; as a rule, active = well fitted inhibition curve with a large enough effect; inconclusive = small, poorly fitted or top-dose-only effect; inactive = flat fitted curve, though single readings scatter. The list shows a part of the results.

Target: Luciferin 4-monooxygenase (Photinus pyralis) (UniProt P08659)
Test: qHTS of Nrf2 Activators: Hit Validation in Secondary FLuc Assay; also: nearly all actives have a fitted effect of over 65% in size
Settings: firefly luciferase inhibition counter-screen, luminescence; series mostly up to 57.5 µM; activity, negative = inhibition: at the top concentration
Procedure, shortened: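 Purified firefly luciferase is tested for inhibition by compounds in the presence of its substrates, ATP and D-luciferin, each at Km. Inhibition marks likely false positives arising from reporter-enzyme stabilization.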
% is scaled to controls: 0 for no effect and ±100 for the full control effect; potency is read from the fitted curve at half-maximal effect.

SMILES | activity, negative = inhibition | Potency
N#Cc1cccn1-c1nccc(-c2cccs2)n1 |  | 12 µM (active)
CC1Sc2n(c3ccccc3[n+]2C)N=C1c1ccccc1 (configuration not stated) | -0.681% (inactive) | 
Cc1cc(NC(=S)NC(=O)c2ccco2)c2ccccc2n1 | -24.9% (inactive) | 
O=C(Nc1ccccc1C(=O)N/N=C/c1ccco1)c1ccccc1 |  | 7.57 µM (active)
Cc1noc(C)c1-c1ccc2ncnc(NCC3CCCCN3C)c2c1 (configuration not stated) | 8.17% (inactive) | 
O=C(NC(=S)Nc1ccc(Br)cn1)c1cccs1 |  | 0.19 µM (active)
Cn1c(=O)n(C)c2cc(NC(=O)c3cccc([N+](=O)[O-])c3)c(Br)cc21 | 3.58% (inactive) | 
O=C(Nc1ccc(F)cc1)c1cc2ccccc2o1 |  | 0.953 µM (active)
CCc1cc2c(NCc3ccco3)ncnc2s1 | -4.96% (inactive) | 
Clc1cc(-c2ccccc2)nc(-c2ccccc2)n1 | 1.58% (inactive) | 
CC1(C)CC[C@]2(C(=O)n3ccnc3)CC[C@]3(C)[C@H](C(=O)C=C4[C@@]5(C)C=C(C#N)C(=O)C(C)(C)[C@@H]5CC[C@]43C)[C@@H]2C1 |  | 0.478 µM (active)
Cn1c(CC2C(=O)Nc3ccc(Br)cc32)nc2ccccc2c1=O (configuration not stated) | -7.26% (inactive) | 
O=C(Nc1cccn2ncnc12)c1cccc(C(F)(F)F)c1 | -23.6% (inactive) | 
Cc1ccc(Sc2cnn(-c3ccccc3)c(=O)c2Cl)cc1 | 0.573% (inactive) | 
COCCNC(=O)c1ccc(-n2c(-c3ccccc3)cc3c2CCC(C)C3)cc1 (configuration not stated) | -5.53% (inactive) | 
COC(=O)c1sccc1NC(=O)c1ccc(OC)c(OC)c1 | 1.53% (inactive) | 

SMILES | activity, negative = inhibition | Potency
C#CCSc1nc(-c2cccs2)ccc1C#N | -22.8% (inactive) | 
COc1cc(Cl)cc(/C=C/c2ccc3cccc(O)c3n2)c1OC |  | 9.53 µM (active)
CCC(CC)c1nnc(NC(=O)/C=C/c2ccco2)s1 | -1.49% (inactive) | 
Fc1ccc2cc(-c3ccsc3)ncc2c1 |  | 1.69 µM (active)
Cc1nn2c(-c3ccco3)nnc2c2ccccc12 |  | 16.9 µM (active)
O=C(/C=C\c1ccc2c(c1)OCO2)CC1(O)C(=O)Nc2ccccc21 (configuration not stated) |  | 9.53 µM (active)
c1ccc(N2CC3CCc4ccccc4C3=N2)cc1 (configuration not stated) |  | 3.01 µM (active)
CNc1ccc(Br)cc(C(=O)/C=C/c2ccc(Cl)cc2Cl)c1=O |  | 4.78 µM (active)
CC(C)=NNc1cnnc2ccc([N+](=O)[O-])cc12 |  | 10.7 µM (active)
Cc1nc2ccccc2c(=O)n1NCc1cc(Br)cs1 | -27.8% (inactive) | 
Cc1ccccc1/C=C1\C(=O)Nc2ccc(F)cc21 | -16.3% (inactive) | 
C/C(=N\Nc1ccccn1)c1ccc(Br)s1 |  | 12 µM (active)
Cc1cc(C)n(-c2nc3ccccc3c(=O)n2OCc2ccc(F)cc2)n1 | -3.71% (inactive) | 
O=[N+]([O-])c1cnc(Nc2ccc(Cl)cn2)c([N+](=O)[O-])c1 | 1.13% (inactive) | 
Cc1ccc(/C=C/C(=O)Nc2ccc([N+](=O)[O-])c(NC(=O)/C=C/c3ccc(C)o3)c2)o1 |  | 1.2 µM (active)
COCCn1c(C(F)(F)F)ccc(NC(=O)c2ccccc2)c1=O |  | 4.78 µM (active)
